What all share (test): NCI-60 one-dose screen, 48 h (100 = growth as untreated, 0 = no growth, -100 = all killed)
Holding throughout (conditions): 10 µM unless noted

For assay [1], the system named is NCI-H23 lung.
Assay [2] concerns NCI-H226 lung.
In assay [3] the test system is NCI-H322M lung.
Assay [4] deals with NCI-H460 lung.
Assay [5] has as its system HOP-92 NSCLC.
The test system of assay [6] is NCI-H522 lung.
The test system of assay [7] is A549/ATCC NSCLC.
In assay [8] the test system is 786-0 renal.
Assay [9] concerns COLO 205 colon.
Assay [10] relates to DU-145 prostate.
In assay [11] the test system is K-562 leukemia.
Assay [12] has as its system MALME-3M melanoma.
In assay [13] the test system is MDA-MB-231 breast.
Assay [14] has as its system RXF 393 renal.
Assay [15] deals with SF-268 CNS.
The subject of assay [16] is SF-295 CNS.
Assay [17] deals with UACC-257 melanoma.
Assay [18] has as its system M14 melanoma.
Assay [19] relates to HOP-62 NSCLC.
For assay [20], the system named is SF-539 CNS.

About 83,000 compounds went through this panel and 20% of them were active in at least one assay; those are over-represented in the sample as a whole.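 96-well plates, one dose, 48 hours. Percent growth reported; active if below 10.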 A number with no mark means an inactive call. Active and inactive are the calls of the source.

Data on nine molecules can be found in PubChem BioAssay (NCI).

`CCCC(=O)Oc1ccc(/C(=C(/CC)Cc2ccccc2)c2ccc(OCCN3CCCC3)cc2)cc1`: the growth is 81.7% in assay [1]; 96% in assay [2]; 79.2% in assay [3]; 20.8% in assay [4]; 79.1% in assay [5]; 78.4% in [6]. Besides, the growth in [7] is 67.8%; in assay [8], 76.6%; in assay [9], -6.63% (active); in assay [10], 87%; in [11], 2.42% (active); in [12], 91.4%. The growth in [13] was 78.2%; in assay [14] it was 68.2%; in assay [15] it was 67.4%; in assay [16] it was 100%; in assay [17], 87.6%; in [18] it was 63.9%.
Take `C[C@@]1(N2C(=O)OC[C@@H]2c2ccccc2)C(=O)N([C@H](CC(=O)N2CCC(N3CCCCC3)CC2)C(=O)NCc2cccc(C(F)(F)F)c2)[C@@H]1/C=C/c1ccccc1`: the growth was 78.8% in assay [1]; 89.6% in [2]; 72.8% in assay [3]; 84.7% in [19]; 2.37% (active) in assay [4]; 64.4% in assay [5]. Also, the growth in assay [8] was 70%; in assay [9], -67.1% (active); in assay [10], 63.5%; in [11], -40.6% (active); in [12], -69.5% (active); in assay [13], 31%. In addition, the growth in assay [14] is 61%; in assay [15] it was 63.2%; in assay [16], 100%; in assay [17], -72.1% (active); in assay [18], -54.3% (active).
Take `NS(=O)(=O)c1ccc(-n2ncc3c(=O)[nH]c(CN4CCN(c5cc6c(cc5F)c(=O)c(C(=O)O)cn6C5CC5)CC4)nc32)cc1`: the growth in assay [1] was 87.9%; in assay [2], 100%; in assay [3] it was 102%; in [4], 101%; in [5], 88.4%; in assay [6], 91.8%. For the same molecule, the growth in [7] was 104%; in assay [8] it was 96.1%; in [9], 114%; in [10] it was 110%; in [11], 95.8%; in assay [12] it was 105%. Also, the growth in assay [13] was 85.8%; in assay [14] it was 98.2%; in [15] it was 91.6%; in [16] it was 91.8%; in assay [20], 97%; in [17] it was 105%. Further, in assay [18], the growth was 92.9%.
`CC(=O)OCC1OC(OC2=C(CC=C(Cl)Cl)C(=O)c3ccccc3C2=O)C(OC(C)=O)C(OC(C)=O)C1OC(C)=O` (centres undefined): the growth was 105% in assay [1]; 85% in [2]; 102% in assay [3]; 95.1% in assay [4]; -9.2% (active) in assay [5]; 3.88% (active) in assay [6]. In addition, the growth in assay [7] is 102%; in assay [8], 102%; in assay [9], 97.6%; in assay [10], 104%; in [11], -12.5% (active); in [12], 51.6%. The growth is 69.5% in assay [13]; 88.8% in assay [15]; 90.5% in assay [20]; 94% in [17]; 110% in [18].
For `CCN(CC)CCC(=O)c1ccc(OC)c2ccccc12`, the growth in assay [1] was 90.8%; in assay [2] it was 115%; in [3] it was 90.9%; in assay [4] it was 99.8%; in assay [5] it was 102%; in assay [6] it was 12.6%. Moreover, the growth in assay [7] is 100%; in assay [8], 98.7%; in assay [9], 109%; in [10] it was 116%; in [11], 43.9%; in assay [12], 104%. Besides, the growth in assay [13] was 110%; in assay [14] it was 81.8%; in assay [15] it was 110%; in assay [16], 99.6%; in assay [17], 89.4%; in [18], 90.1%.
Consider `Cc1ccc2c(c1)O/C(=C\c1cccc(OCC(=O)c3ccccc3)c1)C2=O`, for which the growth in assay [1] is 97.4%; in [2], 93.6%; in [19], 90.3%; in [4], 107%; in assay [5], 75.2%; in assay [6] it was 70.3%. The growth in assay [7] was 81.6%; in [8], 91.1%; in assay [9], 101%; in [10], 103%; in [11], 93.4%; in assay [12] it was 94.7%. The growth is 79% in [13]; 80% in assay [14]; 103% in [15]; 89.4% in [16]; 105% in [20]; 93.6% in assay [17]. For the same molecule, the growth in assay [18] was 98.9%.
On to `Cc1noc(C)c1-c1cc(O)cc(C(O)c2ccccc2)c1` (centres undefined), for which the growth was 68.1% in assay [1]; 65.5% in [2]; 47.6% in [3]; 67.2% in assay [4]; 25.6% in [5]; 22.1% in assay [6]. In addition, the growth in [8] is 54.8%; in [9], 37.1%; in [10] it was 87.5%; in [11] it was 42.1%; in [12] it was 60%; in assay [13] it was 62.4%. Besides, the growth in assay [15] is 71.5%; in assay [16], 42.5%; in assay [20], 62.5%; in assay [17] it was 40.4%; in assay [18] it was 56%.
As for `COc1cc(C2CC(=O)Nc3c2c(C)nn3-c2nc3ccccc3[nH]2)cc(OC)c1OC` (centres undefined), the growth in assay [1] is 99.6%; in [2], 99.1%; in assay [3] it was 103%; in assay [4] it was 100%; in assay [5], 89.8%; in assay [6], 94%. Also, the growth is 97.7% in [7]; 110% in assay [8]; 116% in [9]; 119% in assay [10]; 99.7% in assay [11]; 106% in [12]. Moreover, the growth in assay [13] was 91.6%; in assay [14], 89.8%; in assay [15], 112%; in assay [17], 96.7%; in assay [18], 92.3%.
As for `Cc1ccc(Nc2nc(N)nc(Nc3ccc4ccccc4c3)n2)cc1`, the growth in assay [1] is 69.2%; in assay [2], 89.8%; in assay [3], 52.4%; in [4] it was 14.6%; in [5] it was 21.1%; in [6], 6.88% (active). Moreover, the growth was 46.6% in assay [8]; 18.7% in [9]; 58.5% in assay [10]; 20.2% in assay [11]; 83.9% in [12]; 47.9% in [13]. Also, the growth in assay [14] was 27.3%; in assay [15] it was 46.3%; in [16] it was 53.3%; in assay [17] it was 54.3%; in assay [18] it was 44%.
